Screens: PubChem, Broad Institute
CD40 NFkB inh = inhibitors of CD40-induced NF-kB signaling, primary screen, BL2 cells, luciferase reporter, single point. inhibition, % at 10 µM. 83,000 compounds, 0.94% hits. CD40L-induced, 4 h;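 active = mean inhibition of at least 50% with a set share of replicates also reaching that level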;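 also: 0% = neutral control wells and 100% = IKK inhibitor VII at 50 µM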
* = called active by the depositor; [ ] = dose if it differs, or a comment. The entries come from a sample that favours hits as a whole.

SMILES	CD40 NFkB inh
CCCC#Cc1ccc([C@H]2[C@@H](CO)N(C(C)=O)[C@@H]2CNC(=O)C2CCC2)cc1	0.5[25 µM]
CO[C@@H](CN(C)S(=O)(=O)c1ccc(Cl)cc1)[C@H](C)CN(Cc1ccccc1Cl)[C@@H](C)CO	33.6*
CC(NCCc1ccc(O)cc1)C(O)c1ccc(O)cc1 (stereo not drawn)	-0.6
N#C[C@H]1[C@H](c2ccc(C#Cc3cccc(F)c3)cc2)[C@@H](CO)N1C(=O)C1CCC1	54.8*
O=C(/C=C/c1ccc([N+](=O)[O-])cc1)Nc1ncc([N+](=O)[O-])s1	91.9*
COc1ccc(CN=C2NN=C(c3cccc(OC)c3)CS2)cc1	-47.8
CCS(=O)(=O)N1CC2(CN(Cc3cccc(Cl)c3)[C@@H](CO)c3c2c2ccc(OC)cc2n3C)C1	24.0[25 µM]
N#C[C@H]1[C@H](c2ccc(C#Cc3cccc(F)c3)cc2)[C@@H](CO)N1C(=O)C1CC1	36.6
N#C[C@@H]1[C@@H](c2ccccc2-c2ccc(F)cc2)[C@@H](CO)N1c1ncc(-c2ccccc2)s1	3.3[25 µM]
COc1ccccc1-c1ccc([C@H]2[C@@H](C#N)N(C(=O)CN(C)C)[C@@H]2CO)cc1	-15.9[25 µM]
Cc1ccccc1N1CCN(S(=O)(=O)CC23CCC(C[C@@H]2NC(=O)[C@@H](N)CCS(C)(=O)=O)C3(C)C)CC1 (stereo partly drawn)	4.3[25 µM]
CCCN1C[C@H](C)[C@H](OC)CN(C)C(=O)c2cc(NC(=O)C3CCC3)ccc2OC[C@H]1C	-1.4[25 µM]
O=C(NC1=NCCS1)c1ccc(OCC2CCCO2)cc1 (stereo not drawn)	5.6
COCCNC(=O)C[C@H]1CC[C@H]2[C@@H](COC[C@@H](O)CN2C(=O)c2cc(Cl)cc(Cl)c2)O1	2.2[25 µM]
O=C(/C=C/c1ccccc1)COC(=O)c1ccccc1	-16.8
COCC(=O)N1C[C@@H]2[C@H](c3ccccc31)[C@H](CO)N2C(=O)c1ccncc1	9.8[25 µM]
Cc1ccc(S(=O)(=O)N(C)C[C@@H]2OCCCC[C@@H](C)Oc3ccc(NS(=O)(=O)c4ccc(F)cc4)cc3C(=O)N([C@@H](C)CO)C[C@@H]2C)cc1	9.8
N#C[C@@H]1[C@@H](c2ccc(C#Cc3ccc(F)cc3)cc2)[C@H](CO)N1C(=O)C1CCCC1	-2.0
CCC(=O)N1CCCCN2[C@H](CO)[C@H](c3ccc(/C=C/c4ccccc4)cc3)[C@@H]2C1	9.6[25 µM]
CCCNC(=O)N1[C@H](C#N)[C@@H](c2ccc(C#Cc3cccc(F)c3)cc2)[C@@H]1CO	-1.1[25 µM]
COc1cccc(-c2ccc([C@H]3[C@@H](C#N)N(C(=O)Cc4ccncc4)[C@@H]3CO)cc2)c1	-29.3[25 µM]
O=C(Nc1ccccc1F)N1C[C@@H]2N[C@H](C1)C2c1ccc(/C=C/c2ccccc2)cc1 (stereo partly drawn)	53.1*
CC1=CC(C)(C)N=C(Nc2nc(C)c3cc(C)cc(C)c3n2)N1	48.1*
COc1ccc(S(=O)(=O)N(C)C[C@@H]2Oc3ccc(NC(=O)Nc4ccc(F)cc4)cc3CC(=O)N([C@@H](C)CO)C[C@@H]2C)cc1	3.2
NC(=O)c1ccc(C23CC4CC(CC(C4)C2)C3)o1	-1.3
SMILES	CD40 NFkB inh
C[C@H]1CN([C@@H](C)CO)C(=O)c2cc(NC(=O)Nc3ccc(C(F)(F)F)cc3)ccc2O[C@H]1CN(C)S(=O)(=O)c1ccc(Cl)cc1	12.2
O=C1CSC(c2ccc([N+](=O)[O-])cc2)N1CCN1CCCCC1 (stereo not drawn)	11.8
CCOC(=O)C1=C(COC(=O)c2ccccc2OC)NC(=O)NC1C (stereo not drawn)	-4.8
CCSc1ccc(-c2cc(NC=O)c3ncc(-c4cccc(C(=O)N(C)C)c4)n3c2)cc1	51.3*
OCCNCCCCOc1ccc(F)cc1	5.5
N#C[C@H]1[C@H](c2ccc(C#Cc3ccc(F)cc3)cc2)[C@@H](CO)N1C(=O)C1CCC1	54.0*[25 µM]
O=C(C[C@H]1C[C@H]2c3cc(NC(=O)C4CCOCC4)ccc3O[C@H]2[C@@H](CO)O1)NCc1ccc(Oc2ccccc2)cc1	-11.0[25 µM]
Cc1ccc(-c2ccc(C3[C@H]4CNC[C@@H]3N4S(=O)(=O)c3ccc(C)cc3)cc2)cc1 (stereo partly drawn)	-17.3
CN1C(=O)c2cc(NC(=O)c3cccc(F)c3)ccc2OC[C@H]2O[C@@H](CC(=O)NCC3CC3)CC[C@@H]21	6.2
c1ccc(CN=C2NN=C(c3cc4ccccc4o3)CS2)cc1	-12.4
COc1ccc(C#Cc2ccc([C@@H]3[C@H](CO)N4CCCCN(C)C[C@@H]34)cc2)cc1	-52.3[25 µM]
CCN(CC)S(=O)(=O)c1cccc(C(=O)N/N=C2\CC(=O)CC(C)(C)C2)c1	7.9
CC(C)[C@@H]1COCc2cn(nn2)CC[C@@H](Cc2ccccc2)C(=O)N1	0.1
COc1ccc(S(=O)(=O)Nc2ccc3c(c2)OC[C@H](C)NC[C@H](C)[C@@H](OC)CN(C)C3=O)cc1	2.2[25 µM]
CC(=O)c1cnc(-c2ccccc2Cl)s1	1.1
N#CC(C#N)=C(N)/C(C#N)=C/c1cc(O)c(O)c(O)c1	-18.3[25 µM]
CCN(C[C@H]1[C@@H](c2ccccc2)[C@@H](CO)N1CC1CC1)C(=O)c1ccccc1F	-7.1[25 µM]
C[C@@H]1CN([C@@H](C)CO)C(=O)c2c(c3ccccc3n2C)-c2ccccc2CO[C@H]1CN(C)Cc1ccc(C(F)(F)F)cc1	11.3
O=C(Nc1nccs1)C1CC(=O)N(c2ccc(F)cc2)C1 (stereo not drawn)	1.5
COc1ccc(CC2C(=O)NC(C)C(=O)N(C)C3Cc4ccc(cc4)Oc4cc(ccc4O)CC(C(=O)NC(C)C(=O)NC(C)C(=O)N2C)N(C)C3=O)cc1 (stereo not drawn)	67.1*
COc1cccc(C#Cc2ccc([C@@H]3[C@@H](C#N)N[C@@H]3CO)cc2)c1	-46.8[25 µM]
O=C(C[C@H]1C[C@H]2c3cc(NC(=O)c4ccc5c(c4)OCO5)ccc3O[C@H]2[C@@H](CO)O1)NCc1ccccn1	3.7[25 µM]
Cc1ccc(S(=O)(=O)CCC(=O)N(CCCN2CCOCC2)c2nc3ccccc3s2)cc1	95.5*
O=C(c1ccccc1)N1CCN(C(=O)N2CCOCC2)CC1	7.8
C[C@H]1CN(C)C(=O)Cc2cc([N+](=O)[O-])ccc2O[C@H]1CN(C)C(=O)OC(C)(C)C	1.4
SMILES	CD40 NFkB inh
N#Cc1cnc(Nc2nc3ccccc3o2)nc1-c1ccccc1	-19.8
CC1(C)CC(=O)C/C(=N/Nc2nc3ccccc3s2)C1	49.7*
CO[C@H]1CN(C)C(=O)c2ccc(NS(=O)(=O)CC(F)(F)F)cc2OC[C@@H](C)N(Cc2nccs2)C[C@H]1C	2.4[25 µM]
O=S(c1ccccc1O)S(=O)c1ccccc1O (stereo not drawn)	81.5*
COc1cc2c(cc1OC)C(=O)CCS2	7.4
O=C1/C(=C/c2ccccc2)CN(C(=O)CCN2CCOCC2)C/C1=C\c1ccccc1	92.6*
CCOc1ncccc1C(=O)OC(C)C(=O)Nc1ccc(Cl)cn1 (stereo not drawn)	67.7*
CCCNC(=O)N1[C@H](CO)[C@H]2c3ccccc3N(C(=O)Nc3ccccc3)C[C@H]21	-18.5
N#Cc1cccc(-c2ccc(C3[C@@H]4CN(C(=O)C5CCOCC5)C[C@H]3N4)cc2)c1 (stereo partly drawn)	0.3[25 µM]
O=C(Nc1ccc(Cl)cc1)N1C[C@@H]2[C@H](c3ccccc31)[C@H](CO)N2C(=O)c1cccnc1	-29.0
CO[C@H](CN(C)Cc1cc(F)ccc1F)[C@H](C)CN(C(=O)Nc1ccc(C(F)(F)F)cc1)[C@H](C)CO	52.6*[25 µM]
CN(C)CC(=O)Nc1ccc2c(c1)[C@H]1C[C@H](CC(=O)NCc3cccc(F)c3)O[C@@H](CO)[C@H]1O2	-5.8[25 µM]
N#C[C@H]1[C@@H](c2ccccc2C2=CCCCC2)[C@H](CO)N1C(=O)C1CCOCC1	-15.2[25 µM]
CC(=O)O[C@@H]1c2c(ccc3ccc(=O)oc23)OC(C)(C)[C@@H]1OC(=O)CC(C)C	13.1[25 µM]
Cc1ccc(CC(=O)Nc2ncc([N+](=O)[O-])s2)cc1	-47.2
COc1ccc(NC(=O)Nc2ccc3c(c2)C(=O)N([C@@H](C)CO)C[C@@H](C)[C@@H](CN(C)Cc2ccc(C(F)(F)F)cc2)OCCCC[C@@H](C)O3)cc1	1.0
